Source: PubChem BioAssay (NCATS)
Several values for one entry are separate records, joined by “and”; a condition that tells them apart may be missing. Equal entries are not always repeated. Inconclusive results are not listed. Some structures have more than one record in an assay (separate samples or runs), and their calls can disagree. Activity calls are given as the source filed them. Unless noted, the call rests on the fitted dose curve; in most records, active means well fitted curve in either direction with a large enough effect (not every such curve was filed as active); inconclusive means small, poorly fitted or top-dose-only effect, or another doubt; inactive means flat fitted curve, though single readings scatter.

Key:
[1] = AP1 Signaling Pathway (AID 357); further: on the % scale 0 is the no-effect control and ±100 the full control effect
Outline: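 AP-1-bla ME-180 cells with beta-lactamase reporter under AP-1 response element, stimulated with EC50 EGF; compounds titrated, 5 hours at 37 degrees Celsius. CCF4 read at 460/530 nm ratio; positive and negative modulators judged by AC50.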

[2] = target: Cytochrome P450 1A2 (Homo sapiens) (UniProt P05177); test: p450-cyp1a2 (AID 410; calls by dose curve; further: potency means the concentration at half of the fitted maximal effect;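 on activity change, negative = inhibition: -100% = full effect of reference inhibitor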)
Sequence of Cytochrome P450 1A2 (Homo sapiens) (P05177 whole entry, looked up): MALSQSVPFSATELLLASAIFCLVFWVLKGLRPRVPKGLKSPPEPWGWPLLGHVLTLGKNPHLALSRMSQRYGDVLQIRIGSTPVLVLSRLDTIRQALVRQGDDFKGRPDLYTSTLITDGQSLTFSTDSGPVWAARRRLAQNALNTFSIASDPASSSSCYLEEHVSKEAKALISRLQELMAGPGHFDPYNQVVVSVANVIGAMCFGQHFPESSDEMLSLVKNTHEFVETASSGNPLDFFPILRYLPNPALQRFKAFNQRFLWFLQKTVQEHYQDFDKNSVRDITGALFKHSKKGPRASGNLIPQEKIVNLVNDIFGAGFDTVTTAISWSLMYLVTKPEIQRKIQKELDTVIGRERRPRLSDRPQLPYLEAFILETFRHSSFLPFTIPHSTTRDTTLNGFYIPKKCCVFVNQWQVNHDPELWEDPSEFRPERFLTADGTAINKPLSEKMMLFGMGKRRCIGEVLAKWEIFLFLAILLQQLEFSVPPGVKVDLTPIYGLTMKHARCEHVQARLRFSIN
Outline: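 Luminescent demethylation readout: Luciferin-ME (100uM, equal to Km) turned over by 20nM CYP1A2 for 60 min at room temperature after NADPH regeneration addition, following 10 min compound preincubation. Normalization used 57 uM furafylline as full inhibition.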

[3] = NFAT Signaling Pathway (AID 444); settings: Jurkat NFAT-bla M1, carbachol, beta-lactamase ratio, 5 h; at 38 µM (top of the series) unless noted;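 further: carbachol stimulus at about its EC50 of 1 µM final; on the % scale 0 is the no-effect control and ±100 the full control effect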
Outline: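 Read-out: CCF4 FRET ratio (460 nm/530 nm) after 1 h RT dye loading, used for %activity and AC50 from titration series. Cells: Jurkat NFAT-β-lactamase/M1 line, treated with compound plus 1 uM carbachol for 5 h, 37 °C.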

[4] = Stat Signaling Pathway (AID 446); settings: ME-180 (cervical carcinoma) SIE beta-lactamase reporter, IL-6 stimulated, 5 h; at 38 µM (top of the series) unless noted;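 further: ME-180 cervical cancer cells given 40 pM IL-6 alongside compound; SIE-controlled beta-lactamase reporter measured as 460/530 nm FRET emission ratio; on the % scale 0 is the no-effect control and ±100 the full control effect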
Outline: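 FRET read-out (405 nm excitation, 460/530 nm emission) of a beta-lactamase reporter under a STAT-inducible element in ME-180 cervical carcinoma cells. Cells with compound receive 40 pM IL-6 for 5 h. Values are normalised to AC90 stimulation and AC90 JAK-inhibitor controls.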

[5] = target: Glucocorticoid receptor (Homo sapiens) (UniProt P04150); test: GR-GFP Redistribution (AID 450;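 active means compounds whose dose series gives a full or clear partial fitted curve of increased nuclear translocation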; further: potency means the concentration at half of the fitted maximal effect); settings: U2OS GR-GFP nuclear translocation, laser cytometry, 2 h
Sequence of Glucocorticoid receptor (Homo sapiens) (P04150 whole entry, looked up, the tested form may be a part): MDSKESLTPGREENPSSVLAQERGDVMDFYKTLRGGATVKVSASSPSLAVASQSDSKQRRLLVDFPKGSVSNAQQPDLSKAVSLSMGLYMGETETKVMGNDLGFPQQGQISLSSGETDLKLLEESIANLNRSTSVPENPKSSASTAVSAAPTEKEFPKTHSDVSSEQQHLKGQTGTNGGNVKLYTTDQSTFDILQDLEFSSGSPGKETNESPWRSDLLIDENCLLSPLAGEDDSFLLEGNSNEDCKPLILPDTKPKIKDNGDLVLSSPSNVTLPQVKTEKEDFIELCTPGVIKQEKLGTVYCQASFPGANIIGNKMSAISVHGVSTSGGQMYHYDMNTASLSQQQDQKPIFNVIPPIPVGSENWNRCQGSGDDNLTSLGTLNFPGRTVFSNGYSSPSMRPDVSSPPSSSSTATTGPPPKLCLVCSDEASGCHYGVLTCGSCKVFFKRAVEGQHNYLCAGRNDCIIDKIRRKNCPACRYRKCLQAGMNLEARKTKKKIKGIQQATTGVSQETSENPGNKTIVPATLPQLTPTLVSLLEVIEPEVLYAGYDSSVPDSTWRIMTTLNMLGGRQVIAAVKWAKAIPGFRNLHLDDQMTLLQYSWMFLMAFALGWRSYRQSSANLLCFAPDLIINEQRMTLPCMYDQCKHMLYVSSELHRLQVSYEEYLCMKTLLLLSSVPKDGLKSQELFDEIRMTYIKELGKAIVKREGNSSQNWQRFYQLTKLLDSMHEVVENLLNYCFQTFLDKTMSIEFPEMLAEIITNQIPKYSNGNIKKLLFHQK

[6] = target: Glucocorticoid receptor (Homo sapiens) (UniProt P04150); test: GR-EFC Redistribution (AID 451; calls by dose curve; further: potency means the concentration at half of the fitted maximal effect); settings: CHO-K1 GR-EFC translocation, beta-gal luminescence, 2 h
Outline: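 Translocation of GR-ED fusion to nuclear EA restores b-gal, read by luminescence after 1 h room-temperature detection. Engineered CHO-K1 biosensor cells, 1,000/well, exposed 2 h at 37 C to titrations up to 46 uM final.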

[7] = target: Mitogen-activated protein kinase 10 (Mus musculus) (UniProt Q61831); test: JNK3 AlphaScreen Assay (AID 530);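 further: kinase came from lysate of stimulated human HepG2 cells; signal reports phosphorylation of biotinylated GST-cJun 1-79 at Ser73 with 10 µM ATP; on the % scale 0 is the no-effect control and ±100 the full control effect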
Outline: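 qHTS titrations with 15 min compound pre-incubation before adding ATP (10 uM final). Read-out: AlphaScreen of Ser73-phosphorylated biotin-GST-cJun using HepG2 lysate JNK3 activated by IL-1β and TNFα.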

[8] = target: Lysosomal acid glucosylceramidase (Homo sapiens) (UniProt P04062); test: Glucocerebrosidase-p2 (AID 348; in the data active means potency below about 10 µM; further: potency means the concentration at half of the fitted maximal effect); settings: purified GBA, blue fluorogenic substrate, 40 min
Sequence of Lysosomal acid glucosylceramidase (Homo sapiens) (P04062 whole entry, looked up): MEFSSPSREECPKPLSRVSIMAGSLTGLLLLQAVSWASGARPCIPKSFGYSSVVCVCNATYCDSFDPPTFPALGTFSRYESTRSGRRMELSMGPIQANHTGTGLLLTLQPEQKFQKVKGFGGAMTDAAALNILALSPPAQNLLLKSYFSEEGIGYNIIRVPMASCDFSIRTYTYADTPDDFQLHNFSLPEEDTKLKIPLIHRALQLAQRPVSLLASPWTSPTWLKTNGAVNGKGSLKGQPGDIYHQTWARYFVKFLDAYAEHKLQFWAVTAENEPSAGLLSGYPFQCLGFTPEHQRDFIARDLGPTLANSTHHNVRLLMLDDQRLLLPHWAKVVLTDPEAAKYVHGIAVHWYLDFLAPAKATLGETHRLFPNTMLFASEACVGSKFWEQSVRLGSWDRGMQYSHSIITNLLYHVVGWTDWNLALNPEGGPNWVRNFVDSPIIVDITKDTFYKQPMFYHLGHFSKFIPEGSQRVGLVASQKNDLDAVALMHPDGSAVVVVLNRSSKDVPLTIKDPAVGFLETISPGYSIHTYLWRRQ
Outline: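 Normal human glucocerebrosidase (0.2 nM) with blue fluorogenic substrate (80 uM final) in citrate/phosphate pH 5.9 with 10mM sodium taurocholate, 0.01% tween-20; 40 min RT, NaOH/glycine stop; fluorescence Ex 365/Em 440; AC50 from a titration from 0.6 nM upwards.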

[9] = Cell Viability - BJ (AID 421; calls by dose curve;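 further: potency means the concentration at half of the fitted maximal effect; cells exposed to compound for 40 hours at 37 °C before readout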); settings: BJ fibroblast viability, qHTS
Outline: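 Cytotoxicity as drop in intracellular ATP (CellTiter-Glo, 20 min RT) after 40 hr compound exposure of BJ fibroblasts at 37 °C. Titrations scaled between DMSO and 100 uM tamoxifen, Hill-fitted for AC50.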

[10] = Cell Viability - Hek293 (AID 427;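 active means compounds whose dose-response curve shows a full or clear partial loss of cell viability, called from curve shape rather than a numeric limit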;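 further: potency means the concentration at half of the fitted maximal effect; cells exposed to compound for 40 hours at 37 °C before reading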); settings: qHTS
Outline: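 Luminescent ATP content (CellTiter-Glo, 20 min at room temperature) was measured after a 40 hr, 37 °C compound exposure of HEK293 cells. AC50 values came from Hill-equation fits of qHTS concentration-response data normalized to DMSO and 100 uM tamoxifen.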

[11] = Cell Viability - HepG2 (AID 433; calls by dose curve;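 further: potency means the concentration at half of the fitted maximal effect; potency for ATP loss meaning cytotoxicity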); settings: qHTS
Outline: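 In this qHTS format, a 40 h, 37 °C compound incubation of HepG2 cells in complete medium precedes a 20 min CellTiter-Glo step at room temperature. Tamoxifen and doxorubicin serve as positive controls; Hill-equation fits yield AC50.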

[12] = Cell Viability - MRC5 (AID 434; calls by dose curve;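 further: potency means the concentration at half of the fitted maximal effect; potency reflects cytotoxicity seen as loss of intracellular ATP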); settings: MRC5 lung fibroblast viability, qHTS
Outline: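 AC50 values come from Hill-equation fits of intracellular ATP loss, measured by CellTiter-Glo luminescence. Normal lung fibroblasts (MRC5) had 40 hr compound treatment at 37 C, normalized between DMSO and 100 uM tamoxifen.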

[13] = Cell Viability - SK-N-SH (AID 435; calls by dose curve; further: potency means the concentration at half of the fitted maximal effect); settings: SK-N-SH neuroblastoma cell viability qHTS
Outline: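 Human neuroblastoma line, 40 h exposure at 37 °C, ATP quantified via luciferase luminescence; DMSO and 100 uM tamoxifen define 0 and 100% inhibition for AC50 fitting.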

[14] = Cell Viability - N2a (AID 540; active means well fitted curve in the direction sought with a large enough effect; an effect the other way counts as inactive or inconclusive;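 further: plate controls were DMSO alone for no effect and tamoxifen control for full effect; nearly all actives have a fitted effect of over 45% in size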); settings: N2a mouse neuroblastoma cell viability; activity change, negative = cytotoxicity: at 92.2 µM (top of the series)
Outline: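 CellTiter-Glo ATP luminescence, read 20 min after reagent at room temperature, reported viability following 40 h compound treatment at 37 °C. N2a mouse neuroblastoma cells seeded 1500/well; Hill equation gave AC50.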

[15] = Cell Viability - NIH 3T3 (AID 541; active means well fitted curve in the direction sought with a large enough effect; an effect the other way counts as inactive or inconclusive;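 further: plate controls were DMSO alone for no effect and tamoxifen positive control for full effect; nearly all actives have a fitted effect of over 25% in size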); settings: NIH 3T3 cell viability, qHTS
Outline: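 Intracellular ATP (CellTiter-Glo luminescence, 20 min at room temperature) measured after 40 hr compound exposure at 37 °C of 1000 NIH 3T3 mouse fibroblasts/well in complete medium; AC50 derived by Hill-equation modelling of qHTS concentration-response curves.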

[16] = Cell Viability - HUV-EC-C (AID 542; active means well fitted curve in the direction sought with a large enough effect; an effect the other way counts as inactive or inconclusive; further: on the % scale 0 is the no-effect control and ±100 the full control effect; nearly all actives have a fitted effect of over 35% in size)
Outline: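 CellTiter-Glo luminescence measured ATP loss in HUV-EC-C cells (1000/well) after 40 hr compound exposure at 37 °C, in complete culture medium. Concentration-response data were Hill-fitted to give AC50.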

[17] = Cell Viability - H-4-II-E (AID 543; active means well fitted curve in the direction sought with a large enough effect; an effect the other way counts as inactive or inconclusive; further: on the % scale 0 is the no-effect control and ±100 the full control effect; nearly all actives have a fitted effect of over 35% in size)
Outline: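 CellTiter-Glo luminescence (intracellular ATP) measured after 40 h compound exposure at 37 °C in H-4-II-E rat hepatoma cells seeded at 1500/well. Values are AC50s fitted with the standard Hill equation.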

[18] = Cell Viability - SH-SY5Y (AID 544; active means well fitted curve in the direction sought with a large enough effect; an effect the other way counts as inactive or inconclusive; further: potency means the concentration at half of the fitted maximal effect; nearly all actives have a fitted effect of over 55% in size)
Outline: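 Cytotoxicity measured via ATP-dependent luciferase luminescence (CellTiter-Glo) following 40 h, 37 °C exposure of 1500 SH-SY5Y cells per well. Concentration-response data were fitted with the standard Hill equation to give AC50.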

[19] = Cell Viability - Renal Proximal Tubule (AID 545; active means well fitted curve in the direction sought with a large enough effect; an effect the other way counts as inactive or inconclusive;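 further: 0% = DMSO only and -100% = 100 µM tamoxifen; nearly all actives have a fitted effect of over 40% in size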); settings: renal proximal tubule cells viability; activity change, negative = cytotoxicity: at 91.7 µM (top of the series)
Outline: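 In this qHTS format, normal rat kidney-derived proximal tubule cells in complete culture medium receive compound titrations, then sit 40 hours at 37 °C before luciferase-based ATP quantitation; potency is reported as AC50 from concentration-response curves.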

CCS(=O)(=O)Nc1cccc(C(=C2CCCCC2)c2cnc[nH]2)c1
active: Potency [2] 0.316 µM
inactive: outcome [1] | activity change, negative = inhibition [3] 4.67% | activity, negative = inhibition [4] -26.3% | Potency [5] > 46 µM | Potency [6] > 46 µM

O=[N+]([O-])c1cc(O)c(O)c([N+](=O)[O-])c1
inactive: outcome [1] | Potency [2] | activity change, negative = inhibition [3] 3.02% | activity, negative = inhibition [4] 48.1% | Potency [5] > 46 µM | Potency [6] > 46 µM | outcome [7]

O=[N+]([O-])c1ccc2nc(N3CCNCC3)ccc2c1
inactive: outcome [1] | activity change, negative = inhibition [3] 4.11% | activity, negative = inhibition [4] 2.58% | Potency [5] > 46 µM | Potency [6] > 46 µM | outcome [7]
active: Potency [2] 2 µM

CN(N=O)c1cc(O)ccc1O
active: Potency [2] 31.6 µM
inactive: outcome [1] | activity change, negative = inhibition [3] 0.498% | Potency [5] > 46 µM | Potency [6] > 46 µM

O=S1(=O)N(CCN2CC=C(c3c[nH]c4cc(F)ccc34)CC2)c2cccc3c2N1CCC3
inactive: outcome [1] | activity change, negative = inhibition [3] -17.5% | activity, negative = inhibition [4] 22.3% | Potency [5] > 46 µM | Potency [6] > 46 µM | outcome [7]
active: Potency [2] 3.98 µM

c1ccc2c(N3CCNCC3)cccc2c1
active: Potency [2] 10 µM
inactive: outcome [1] | activity change, negative = inhibition [3] -26.6% | activity, negative = inhibition [4] -46.5% | Potency [5] > 46 µM | Potency [6] > 46 µM

Cc1[nH]c2ccc(O)cc2c1CCN
inactive: outcome [1] | activity change, negative = inhibition [3] 10.3% | activity, negative = inhibition [4] 6.41% | Potency [5] > 46 µM | Potency [6] > 46 µM | outcome [7]
active: Potency [2] 31.6 µM

N#CCCN
inactive: outcome [1] | Potency [2] | activity change, negative = inhibition [3] 7.43% | activity, negative = inhibition [4] 20.4% | Potency [5] > 46 µM | Potency [6] > 46 µM | outcome [7]

NC(=O)CI
inactive: outcome [1] | activity change, negative = inhibition [3] 6.62%
active: Potency [2] 31.6 µM

COc1ccc2[nH]cc(CCN)c2c1
active: Potency [2] 1.58 µM
inactive: outcome [1] | activity change, negative = inhibition [3] -0.77% | activity, negative = inhibition [4] -1.18% | Potency [5] > 46 µM | Potency [6] > 46 µM

O=P(O)(O)C(Cl)(Cl)P(=O)(O)O
inactive: outcome [1] | Potency [2] | activity change, negative = inhibition [3] 10.1%

NCCc1c[nH]c2ccc(C(N)=O)cc12
active: Potency [2] 6.31 µM and 1.26 µM
inactive: outcome [1] | activity change, negative = inhibition [3] 4.42% | activity, negative = inhibition [4] 4.94% | Potency [5] > 46 µM | Potency [6] > 46 µM

CC(C)(C)c1cc(O)ccc1O
active: activity change, negative = cytotoxicity ([15]; activity change, negative = cytotoxicity: at 92.2 µM (top of the series)) -106% | Potency [18] 10 µM and 12.6 µM
inactive: Potency [8] > 11.4 µM | activity change, negative = inhibition [1] 7.46% [at 7.69 µM] | activity change, negative = inhibition [2] -8.4% [at 11.4 µM] | Potency [9] > 92 µM | Potency [10] > 92 µM | Potency [11] > 92 µM | Potency [12] > 92 µM | Potency [13] > 92 µM | activity change, negative = inhibition [3] -2.58% [at 7.69 µM] | activity, negative = inhibition [4] -2.67% [at 7.69 µM] | Potency [5] > 46 µM | Potency [6] > 9.22 µM | Potency [14] | activity change, negative = cytotoxicity ([15]; at 92.2 µM (top of the series)) -22.3% | Potency [16] | Potency [17] | Potency [19]

NCCCP(=O)(O)O
inactive: outcome [1] | Potency [2] | activity change, negative = inhibition [3] -4.18% | activity, negative = inhibition [4] 26.4% | Potency [5] > 46 µM | Potency [6] > 46 µM | outcome [7]

CCC1(C)CC(=O)NC(=O)C1
inactive: outcome [1] | Potency [2] | activity change, negative = inhibition [3] -6.48% [at 17.2 µM] | activity, negative = inhibition [4] -0.442% [at 17.2 µM] | Potency [5] > 20.6 µM | Potency [6] > 20.6 µM | outcome [7]

CP(=O)(O)C1=CCNCC1
inactive: outcome [1] | Potency [2] | activity change, negative = inhibition [3] -1.42% | activity, negative = inhibition [4] -9.22% | Potency [5] > 46 µM | Potency [6] > 46 µM

CN1CCc2cccc(Cl)c2CC1
inactive: outcome [1] | Potency [2] | activity change, negative = inhibition [3] 3.59% | activity, negative = inhibition [4] 15.3% | Potency [5] > 46 µM | Potency [6] > 46 µM

CCCN(CCC)[C@@H]1CCc2cccc(O)c2C1
inactive: outcome [1] | activity change, negative = inhibition [3] -1.36% | activity, negative = inhibition [4] -0.802% | Potency [5] > 46 µM | Potency [6] > 46 µM | outcome [7]
inactive and 31.6 µM (active): Potency [2]

CC(C)NP(=O)(NC(C)C)OP(=O)(NC(C)C)NC(C)C
inactive: outcome [1] | Potency [2] | activity change, negative = inhibition [3] -0.786% | activity, negative = inhibition [4] -17.3% | Potency [5] > 46 µM | Potency [6] > 46 µM
